Measured values from the antibiotic and cytotoxicity screens of Wong et al. (2023).
In all, about 39,000 compounds went through this assay and about 3,300 (8.5%) were called active. The full list was thinned out, with actives kept by preference.

System: HepG2
Assay: cytotoxicity call (relative viability < 0.9)
Conditions: 10 µM

| SMILES | cytotoxicity call |
| --- | --- |
| C[C@@H]1CCCCO[C@H](CN(C)C(=O)C2CCCCC2)[C@H](C)CN([C@H](C)CO)C(=O)c2cc(NS(=O)(=O)c3cccs3)ccc2O1 | inactive |
| C[C@@H]1CN([C@@H](C)CO)C(=O)c2cccc(NS(=O)(=O)c3ccccc3)c2O[C@@H]1CN(C)S(=O)(=O)c1ccccc1 | inactive |
| C[C@@H]1CCCCO[C@@H](CN(C)S(=O)(=O)c2ccccc2)[C@H](C)CN([C@H](C)CO)C(=O)c2cc(NC(=O)Nc3ccc(F)cc3)ccc2O1 | inactive |
| C[C@@H]1CCCCO[C@@H](CN(C)Cc2ccccc2)[C@@H](C)CN([C@@H](C)CO)C(=O)c2cc(NC(=O)Nc3ccc(F)cc3)ccc2O1 | inactive |
| C[C@@H]1CN([C@@H](C)CO)C(=O)c2cccc(NC(=O)Nc3ccc4c(c3)OCO4)c2O[C@@H]1CN(C)Cc1ccc(C(F)(F)F)cc1 | inactive |
| C[C@H]1CCCCO[C@H](CN(C)Cc2ccc3c(c2)OCO3)[C@@H](C)CN([C@@H](C)CO)C(=O)c2cc(NC(=O)Nc3cccc4ccccc34)ccc2O1 | active |
| O=C(NCCn1ncc2c(=O)n(Cc3ccccc3)cnc21)c1ccc(S(=O)(=O)N2CCOCC2)cc1 | inactive |
| CN1CCN(C(=O)C[C@H]2CC[C@@H]3[C@H](COC[C@H](O)CN3S(=O)(=O)c3cccc(Cl)c3)O2)CC1 | inactive |
| Cc1ccc(S(=O)(=O)N(C)C[C@@H]2Oc3cc(C#Cc4ccccc4)ccc3S(=O)(=O)N([C@H](C)CO)C[C@@H]2C)cc1 | inactive |
| Cc1ccc(S(=O)(=O)N(C)C[C@H]2OCCCC[C@@H](C)Oc3ccc(NC(=O)C4CCCCC4)cc3C(=O)N([C@H](C)CO)C[C@@H]2C)cc1 | active |
| C[C@@H]1CN([C@@H](C)CO)C(=O)Cc2cc(NS(=O)(=O)c3cn(C)cn3)ccc2O[C@@H]1CN(C)Cc1ccc(C(=O)O)cc1 | inactive |
| CCNC(=O)c1cc2c(c(-c3cccc(-c4cccc(F)c4)c3)n1)[C@H](CCO)N([S@@](=O)C(C)(C)C)C2 | active |
